AmpC no deterg – inhibitors of E. coli AmpC beta-lactamase without detergent; AmpC nitrocefin hydrolysis, absorbance 480 nm, 0.0001% Triton; 330,000 compounds, 0.52% hits; P00811; Potency, µM (titrated, usually from 57.1 µM), hits mostly inhibitors; note: nearly all actives have a fitted effect of over 20% in size
Target sequence (P00811 whole entry, looked up): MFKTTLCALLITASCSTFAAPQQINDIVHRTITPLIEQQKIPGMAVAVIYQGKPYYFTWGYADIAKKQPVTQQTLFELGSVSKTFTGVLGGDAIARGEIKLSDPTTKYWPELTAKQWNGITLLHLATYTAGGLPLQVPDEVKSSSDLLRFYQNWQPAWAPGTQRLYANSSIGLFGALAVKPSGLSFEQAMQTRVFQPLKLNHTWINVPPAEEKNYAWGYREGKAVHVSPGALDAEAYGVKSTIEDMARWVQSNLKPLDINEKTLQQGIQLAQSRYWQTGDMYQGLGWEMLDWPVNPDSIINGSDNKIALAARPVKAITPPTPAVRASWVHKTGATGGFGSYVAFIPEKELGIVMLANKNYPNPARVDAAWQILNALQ
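AmpC (5.3 nM in the dispensed reagent) in 20 mM phosphate pH 7.0 with 0.01% (detergent screen) or 0.0001% Triton X-100 was preincubated with compounds for 15 min at room temperature. Nitrocefin was then added from an 800 uM solution, and hydrolysis was followed at 480 nm.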
FBPA Giardia inh – inhibitors of Giardia lamblia fructose-1,6-bisphosphate aldolase; Potency, µM (highest dose often 59.6 µM), hits mostly inhibitors; purified Giardia FBPA; AID 2451; 290,000 compounds, 0.71% hits; A8B2U2; note: nearly all actives have a fitted effect of over 55% in size
Target sequence (A8B2U2 whole entry, looked up): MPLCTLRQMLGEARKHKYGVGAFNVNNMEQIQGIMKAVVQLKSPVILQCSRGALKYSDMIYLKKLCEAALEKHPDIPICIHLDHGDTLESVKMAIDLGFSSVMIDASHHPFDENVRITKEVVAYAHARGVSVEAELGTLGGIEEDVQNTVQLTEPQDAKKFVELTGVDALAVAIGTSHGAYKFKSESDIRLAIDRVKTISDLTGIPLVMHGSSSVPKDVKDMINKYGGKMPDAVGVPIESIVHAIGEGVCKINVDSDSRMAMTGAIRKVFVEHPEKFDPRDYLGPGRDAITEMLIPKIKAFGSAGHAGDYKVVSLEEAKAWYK
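40 nM FBPA preincubated 10 min at RT with compound (up to 57.5 uM final), then substrate plus GAPDH/TPI/NAD/arsenate coupling and diaphorase/resazurin added. Fluorescence read after 20 min at RT, 525/598 nm.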
LmPK inhibitor – inhibitors of Leishmania mexicana pyruvate kinase. Q27686. purified LmPK, Kinase-Glo ATP luminescence, 1 h. Potency, µM (series often up to 57.5 µM), usual class: inhibitors. 290,000 compounds, 0.37% hits. AID 1721
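Purified LmPK (0.1 nM) with 0.5 mM PEP and 0.1 mM ADP in imidazole buffer pH 7.2 with MgCl2/KCl, 1 h at room temperature. ATP formed was read by luciferase luminescence and normalized to no-enzyme and uninhibited controls.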
AmpC detergent – blocks E. coli AmpC beta-lactamase in detergent assay; AmpC hydrolysis of nitrocefin, absorbance 480 nm, 0.01% Triton; Potency, µM (doses to about 114 µM), most hits filed as inhibitors; 370,000 compounds, 0.041% hits; note: nearly all actives have a fitted effect of over 25% in size
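20 mM phosphate pH 7.0 + 0.01% (detergent screen) or 0.0001% Triton X-100; 5.3 nM AmpC reagent; cpd preinc 15 min RT; nitrocefin (800 uM stock) to start; A480 q20 s × 4 min; Activity was normalised to no-enzyme and no-compound control wells.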
AMA1-RON2 inh – inhibitors of Plasmodium falciparum AMA1-RON2 interaction | 360,000 compounds, 0.2% hits | AlphaScreen AMA1-biotinylated RON2 peptide binding | Potency, µM (doses to about 58.2 µM), actives largely listed as inhibitors; note: nearly all actives have a fitted effect of over 45% in size
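AMA1 (3D7) with his tag at 25 nM final met compounds first, then biotinylated RON2 peptide at 25 nM; detection used donor plus acceptor beads, 10 µg/mL apiece, read by AlphaScreen after 30 min at room temperature.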
A number is an active result; – = inactive; ? = inconclusive; · = no result shown; ! = not active in a repeat; [ ] = another dose, or the depositor's remark. Sampled rows, rich in hits. Any-hit rate of the full collection: about 1.3%. Calls come from the whole dose curve; as a rule, active = well fitted curve in the direction sought with a large enough effect; inconclusive = small, poorly fitted or top-dose-only effect, or another doubt; inactive = no such curve, though single readings can be large; an effect the other way counts as inactive or inconclusive.

SMILES | AmpC no deterg | FBPA Giardia inh | LmPK inhibitor | AmpC detergent | AMA1-RON2 inh
CCCCNC(=O)c1nc(C2CCN(S(=O)(=O)c3ccccc3C(F)(F)F)CC2)oc1-c1ccccc1 | · | · | · | · | –
CC1(C)CC(CC(=O)Nc2ccccn2)C(=O)O1 (configuration not stated) | – | – | – | – | –
CC1=C/C(=N\Nc2ccccc2[N+](=O)[O-])CC(C)(C)C1 | – | – | – | – | 3.5µM
CCOc1ccccc1N1CSC2=C(C#N)C(c3c(OC)ccc4ccccc34)CC(=O)N2C1 (configuration not stated) | – | 6.29µM | – | – | –
COCCCN1C(=O)C(CC(=O)NCCCN(C)C)CC(C(=O)N2CCOCC2)=C1C (configuration not stated) | · | · | · | · | –
CC(C)C[C@H]1CN([C@@H](Cc2ccccc2)CN2CCC[C@H]2CN2C(=O)C(=O)NC[C@@H]2Cc2ccc(O)cc2)C(=O)C(=O)N1CC1CCCCCC1 | · | · | · | · | –
Cc1ccc(NC(=O)c2cc(C)n(-c3cccc(C)c3)c2C)cc1 | 16µM | ? | – | – | ?
C[C@@H]1C(=O)N(S(=O)(=O)c2ccccc2[N+](=O)[O-])[C@H]1c1ccc(-c2ccccc2)cc1 | · | – | · | · | ·
Cn1c(/C(C#N)=C/c2ccc(-c3ccc(S(N)(=O)=O)cc3)o2)nc2ccccc21 | 20µM | – | – | – | –
c1ccc(N=Nc2ccc3cccccc2-3)cc1 | · | · | · | · | 4.47µM
CCc1cccc(NC(=O)CSC2=NS(=O)(=O)c3ccccc32)c1 | – | – | 15.8µM | – | –
Cc1ccc(NC(=O)c2noc3c2CCC3)cc1C | – | – | – | – | –
O=C(COc1ccccc1F)NC1CC(=O)N(c2ccc3c(c2)OCCO3)C1 (configuration not stated) | · | · | · | – | ·
CC(C)c1ccc(N(C(=O)c2snc(C(N)=O)c2N)C(C(=O)NCC2CCCO2)c2ccc(N(C)C)cc2)cc1 (configuration not stated) | – | – | – | – | 14µM
Oc1ccc(C2C(c3ccccc3)=NN=C(c3ccc(Cl)cc3)N2O)c(O)c1 (configuration not stated) | 25µM | – | – | ? | –
Nc1nonc1C(=O)N/N=C/c1ccncc1 | – | – | – | – | –
O=[N+]([O-])c1cc(C(F)(F)F)ccc1NC1CCN(Cc2ccccc2)CC1 | – | – | – | – | 12.6µM
Cc1ccccc1C(=O)OC1OC(=O)C(Cl)=C1N1CCOCC1 (configuration not stated) | 2.8µM | – | – | 4µM | –
O=C(NCCc1csc(-c2cccnc2)n1)c1ccccc1 | 1.4µM | – | – | ? | –
CCC(C)(NC(=O)c1ccc(=O)[nH]c1)C(=O)NC1CCCC1 (configuration not stated) | 2.8µM | – | – | ? | –
CCCSc1ccc2nc(-c3ccccc3)cn2c1 | – | – | 6.31µM | – | –
O=C1C(NS(=O)(=O)c2cccs2)=C(N2CCOCC2)C(=O)c2ccccc21 | – | ? | – | – | –
CCCCCn1c(=O)c(F)cn(Cc2ccc(OC)c([N+](=O)[O-])c2)c1=O | – | – | – | – | –
Cc1cc(N)ccc1N1CCCC1 | – | ? | – | – | 15.8µM
O=C(NCc1ccc(Cl)c(Cl)c1)c1cc(C2CCCCN2C(=O)c2cccs2)on1 (configuration not stated) | · | · | · | · | –
SMILES | AmpC no deterg | FBPA Giardia inh | LmPK inhibitor | AmpC detergent | AMA1-RON2 inh
COCCNC(=O)C1(C)CCCN(Cc2cccc(OC(=O)c3ccccc3)c2)C1 (configuration not stated) | · | · | · | · | –
Cc1nc(N/N=C/c2ccc(O)cc2)c2cnn(-c3ccccc3)c2n1 | 16µM | – | – | – | –
O=[N+]([O-])c1ccc(C(=S)N2CCN(c3ccc(F)cc3)CC2)cc1 | – | – | – | – | ?
CN=c1scc(-c2ccccc2F)n1/N=C/c1ccc(O)c(O)c1O | – | 7.9µM | ? | – | –
COc1ccc(CCNC(=O)CSc2n[nH]c(N)n2)cc1 | – | – | – | 100µM | –
CCc1ccccc1N1C(=O)N(Cc2cccc(Cl)c2)c2ccccc2S1(=O)=O | · | · | · | – | ·
O=C(O)C1(C(=O)O)CCCC1 | · | · | · | · | –
O=C(/C=C/c1ccco1)N1CCc2ccccc21 | – | – | 7.94µM | – | ?
COc1ccc(C)cc1NC(=O)CSc1ccc(-c2ccccn2)nn1 | – | · | – | – | 20µM
CC1CCCC(NC(=O)c2cccc(S(=O)(=O)N3CCOCC3)c2)C1C (configuration not stated) | · | · | · | · | –
CCc1cc(=O)oc2cc(C)c(CN3CCCC3)c(O)c12 | 11µM | – | – | ? | 12µM
CCOC(=O)c1[nH]c(=O)[nH]c1CNc1ccccc1C#N | – | – | – | – | –
Cc1ccc(C)c(-n2c(Cc3cccs3)n[nH]c2=S)c1 | – | – | 10µM | – | –
NS(=O)(=O)c1ccc(NC(=O)c2ccc(S(=O)(=O)N3CCc4ccccc43)cc2)cc1 | 17.8µM | – | – | – | –
COc1ccc(-c2ccc(C(c3c(C)[nH][nH]c3=O)c3c(C)[nH][nH]c3=O)o2)c([N+](=O)[O-])c1 | – | 6.29µM | – | – | –
CN(C)c1ccc(C=NC(CO)C(O)c2ccc([N+](=O)[O-])cc2)cc1 (configuration not stated) | – | – | – | – | –
COc1ccc(N2CSC3=C(C#N)C(c4cccs4)CC(=O)N3C2)cc1 (configuration not stated) | – | 0.5µM | – | – | –
CN1CCC(c2c[nH]c3ccc(O)cc23)CC1 | · | 1.99µM! | · | · | –
[O-][n+]1c2c(c3c4non(O)c4ccc31)CCCC2 | 10µM | – | – | – | –
O=[N+]([O-])c1ccc(N/N=C/c2cccc(O)c2O)cc1 | 17.8µM | – | – | – | –
COc1ccc(-c2n[nH]c(=S)n2Cc2ccccc2)cc1 | – | – | ? | ? | –
CCCCn1nnnc1C(c1ccccc1)N1CCN(c2cccc(C(F)(F)F)n2)CC1 (configuration not stated) | · | · | · | · | –
CC(C)C(=O)N1CCCC1(C)C(=O)Nc1ccc(-n2cncn2)cc1 (configuration not stated) | · | · | · | · | –
O=C(c1ccco1)N1CCC2(CCCN(c3ccncc3)C2)CC1 | · | – | · | · | ·
Cc1noc(C)c1NC(=O)N(C)C[C@@H]1OCc2cn(nn2)CCCC(=O)N([C@H](C)CO)C[C@H]1C | · | · | · | · | –
Cc1ccc2nc(-c3cccc(N)c3)[nH]c2c1 | – | – | 15.8µM | – | ?
O=c1c2ccccc2cnn1CCOc1ccccc1 | – | – | 13µM | – | –
COc1ccc(-c2nnc3n2N=C(c2cc(OC)ccc2OC)CS3)cc1 | · | – | · | · | ·

High-throughput results deposited in PubChem by National Center for Advancing Translational Sciences (NCATS).
